# HCMV antiviral = qHTS Assay for inhibitors of the human cytomegalovirus (HCMV). AID 1259415, 2018. 4.5% of 410,000 active. activity change, negative = inhibition, % at 57.5 µM. HFF cells, HCMV-luciferase reporter, 72 h; hits give low values; in the data active = activity change below about -60%; inconclusive = no clear call, values can overlap the other calls; inactive = above about -39%
#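 HFF cells seeded 16 h at 37C, treated with compounds, infected with luciferase-reporter HCMV at MOI 1 PFU/cell; luciferase read at 72 h post infection, normalized to buffer-only and Salinomycin controls.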
# HCV inh = qHTS Assay for Inhibitors of Hepatitis C Virus (HCV). Huh7.5.1 HCVcc-Cre infection, luciferase reporter, 44 h. Potency, µM (doses to about 41.8 µM), inactives show top-dose activity change, negative = inhibition, hits mostly inhibitors. 3.4% of 340,000 active; note: potency is the fitted concentration of half-maximal effect
#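 A cell-based infection assay in which seeded cells (1,000 per well) receive test compound after 4 h, are inoculated with HCVcc-Cre at approximately 0.5 moi, and are incubated 44 h before luminescence detection.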
# FMDV inh = High Throughput Screening for Foot and Mouth Disease Virus Antivirals; Potency, µM (top dose mostly 57.9 µM), for the others: at the highest dose activity change, negative = inhibition, most hits filed as inhibitors; AID 1159524, 2015; 1.2% of 410,000 active; FMDV antiviral cell-based qHTS; calls by dose curve; tested in HEK293T cells; note: read-out not given here; potency is the fitted concentration of half-maximal effect; nearly all actives have a fitted effect of over 45% in size
# Lassa entry inh = qHTS for Inhibitors of binding or entry into cells for Lassa Virus. Lassa virus pseudotype entry inhibition, cell reporter. Potency, µM (top dose mostly 37.9 µM), for inactives: top-dose activity change, negative = inhibition, hits mostly inhibitors. 1.2% of 300,000 active; calls by dose curve; tested in HEK293 cells; note: potency is the fitted concentration of half-maximal effect; nearly all actives have a fitted effect of over 50% in size
# MARV entry inh = qHTS for inhibitors of binding or entry into cells for Marburg Virus; 1.8% of 300,000 active; Marburg virus pseudotyped entry inhibition, cell reporter; AID 540276, 2011; Potency, µM (titrated, usually from 37.8 µM), without a hit: top-dose activity change, negative = inhibition, actives largely listed as inhibitors; calls by dose curve; tested in HEK293 cells; note: potency is the fitted concentration of half-maximal effect
# Giardia FBPA inh = qHTS Assay for Inhibitors of Fructose-1,6-bisphosphate Aldolase from Giardia Lamblia; A8B2U2; purified Giardia FBPA; Potency, µM (titrated, usually from 59.6 µM), without a hit: top-dose activity, negative = inhibition, usual class: inhibitors; 0.71% of 290,000 active; AID 2451, 2010; note: potency is the fitted concentration of half-maximal effect; nearly all actives have a fitted effect of over 55% in size
# Target sequence (A8B2U2 whole entry, looked up): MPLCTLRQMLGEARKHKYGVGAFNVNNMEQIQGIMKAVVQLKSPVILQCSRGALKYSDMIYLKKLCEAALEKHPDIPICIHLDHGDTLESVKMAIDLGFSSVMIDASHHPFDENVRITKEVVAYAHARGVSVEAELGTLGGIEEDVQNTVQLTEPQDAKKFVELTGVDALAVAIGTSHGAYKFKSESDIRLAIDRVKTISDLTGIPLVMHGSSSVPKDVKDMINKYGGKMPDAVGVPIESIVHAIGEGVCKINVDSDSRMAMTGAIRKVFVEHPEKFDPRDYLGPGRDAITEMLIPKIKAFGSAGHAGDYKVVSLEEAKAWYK
#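 40 nM FBPA preincubated 10 min at RT with compound (up to 57.5 uM final), then substrate plus GAPDH/TPI/NAD/arsenate coupling and diaphorase/resazurin added. Fluorescence read after 20 min at RT, 525/598 nm.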
# * marks the source's active call; other numbers are inactive results; ? = inconclusive; · = no result shown; ! = not confirmed by another sample; [ ] = remark or other dose. In the library only some 8.3% were active in any assay of this set; here they are far more common. Unless noted, calls come from the whole dose curve; as a rule, active = well fitted curve in the direction sought with a large enough effect; inconclusive = small, poorly fitted or top-dose-only effect, or another doubt; inactive = no such curve, though single readings can be large; an effect the other way counts as inactive or inconclusive. % is set by controls: 0 for no effect and ±100 for the full control effect.
SMILES,HCMV antiviral,HCV inh,FMDV inh,Lassa entry inh,MARV entry inh,Giardia FBPA inh
COc1ccc(C(=O)N2CCN(c3ccc(NC(=O)c4ccco4)cc3)CC2)cc1,-76*,-7%,-26%,-15%,-1%,5%
O=C(NC(=S)NNC(=O)c1ccccc1O)c1ccc(F)cc1,69,-11%,-1%,-14%[46.1 µM],?,?
COc1ccc(C2=NCC(C)n3c2c2ccc(C(F)(F)F)cc2[n+]3[O-])cc1 (centres undefined),3,·,·,·,·,·
O=C(Nc1ncc(Cc2cccc(Cl)c2)s1)c1cccs1,80,22µM*,14%,8.9µM*,10µM*,·
O=C(CN(c1ccccc1)S(=O)(=O)c1ccccc1)Nc1ccccc1C(=O)NCc1ccco1,-62*,?,-12%,?,?,-9%
Cc1ccc(OCc2nnc(SCc3nc4ccccc4[nH]3)n2Cc2ccco2)cc1,-69*,10µM*,?,?,?,9%
O=C(CCCN1C(=O)/C(=C/c2ccccc2)SC1=S)NCCCn1ccnc1,-98*,-17%,-12%,·,·,·
O=C(Nc1cccc(-c2cnc3ccccc3n2)c1)C1CC(=O)N(c2ccccc2)C1 (centres undefined),14,13µM*,?,?,?,·
Cc1cc(C)cc(N(C(=O)c2nsc(Cl)c2Cl)C(C(=O)NC2CCCC2)c2ccc(O)cc2)c1 (centres undefined),-71*,?,-16%,?,?,5%
CCC(=O)Nc1nnc(S(=O)(=O)N(C)Cc2ccccc2)s1,-22,·,5%,-8%[46.1 µM],·,·
COc1ccc(OC)c(S(=O)(=O)N2CCC(C(=O)N3CCN(c4ccc(F)cc4)CC3)CC2)c1,-62*,?,?,4%,-15%,·
c1ccc(CSc2nnc(-c3ccncc3)o2)cc1,-73*,-5%,0%,16%,?,5%
CCC1CN(CCNC(=O)c2ccccc2-n2cccn2)Cc2cc(OC)ccc2O1 (centres undefined),·,·,-13%,·,·,·
CCOc1ncccc1C(=O)OCC(=O)Nc1ccc(-c2nc3ccc(C)cc3s2)cc1,-9,-25%,-5%,?,13µM*,4%
O=C(Nc1cccc([N+](=O)[O-])c1)c1cc2ccccc2cc1O,-101*,5.6µM*,-15%,·,·,-25%
COCCCNC(=O)c1ccc(OC)c(OC2CCN(C(C)C)CC2)c1,30,22µM*,-19%,·,·,5%
CCNc1ncc2ncc(=O)n(Cc3ccc(F)cc3)c2n1,·,·,?,·,·,-7%
CC(C)CON=C1C[C@@H](O)[C@@H](O)[C@@H]2[C@H]3C(=O)N(C4CCCCC4)C(=O)[C@@H]3CC[C@H]12,·,·,·,?,-14%[14.2 µM],·
COc1ccc(-c2csc3ncnc(N4CCN(S(=O)(=O)c5cccc(C(F)(F)F)c5)CC4)c23)cc1,?,?,-17%,4%,1%,·
CCOC(=O)c1c(S(=O)(=O)N2CCN(c3cc(Cl)ccc3C)CC2)c(C)n(C)c1C,-13,·,2%,4%[46.1 µM],·,·
COc1ccccc1CNc1ncc(-c2ccc(F)cc2)n1C,-14,-10%,14%,·,·,-26%
C/C(=N\Nc1nc(C)cc(C)n1)c1ccc(N2CCOCC2)cc1,-69*,-20%,0%,·,·,2%
COc1ccc(CC(=O)NNC2=Nc3cccc4cccc2c34)cc1OC,0,-17%,29%,·,·,5%
COc1ccc(S(=O)(=O)N2CCOCC2)cc1NC(=O)CN1CCC(Cc2ccccc2)CC1,-66*,10µM*,-16%,10µM*,?,-6%
CCCCCCn1c2c(c(=N)c3c1CCC3)CCC2,-104*,10µM*,?,3.7µM*,8.2µM*,0%
SMILES,HCMV antiviral,HCV inh,FMDV inh,Lassa entry inh,MARV entry inh,Giardia FBPA inh
CC(=O)Nc1ccc(NC(=O)CSc2nc3ccccc3nc2N2CCC(C)CC2)cc1,-7,-7%,9%,?,1%[46.1 µM],4%
Cc1noc(C)c1-c1cncnc1N(C)Cc1ccco1,·,·,-8%,·,·,-1%
COc1ccc(CNC2CCCc3ccccc32)cc1OC (centres undefined),-11,-8%,-15%,6%,?,-24%
Cc1ccc(NC(=O)Cn2nc(C(=O)O)c3ccccc3c2=O)cc1S(=O)(=O)N1CCCCC1,2,18%,40µM*,3%,-27%,·
COc1ccc(OC)c(CCNC(=O)C(C)n2nc(C)c3c(C)n(-c4ccc(C)cc4)nc3c2=O)c1 (centres undefined),-77*!,2.8µM*,3.5µM*,-16%[46.1 µM],·,0%
NC(=S)N/N=C/c1cn(CCC(=O)O)nc1-c1cccc(Br)c1,?,0%,-9%,9%,17%[46.1 µM],?
O=[N+]([O-])c1ccc(N(CC(O)CN2CCCCC2)S(=O)(=O)c2ccccc2)cc1 (centres undefined),-64*,?,-1%,-3%[46.1 µM],-14%[46.1 µM],9%
CCN(CC)S(=O)(=O)c1ccc(N2CCOCC2)c(NC(=O)C(=O)c2c(-c3ccccc3)cc3ccccn23)c1,-27,14µM*,15%,?,?,0%
COc1ccc(S[C@]2(c3nc(C)no3)CC(=O)N(c3ccc(OC)cc3)[C@@H]2c2ccc(OC)cc2)cc1,-8,·,·,·,·,·
c1ccc2sc(C3CCN(Cc4nnnn4Cc4ccc5c(c4)OCO5)CC3)nc2c1,?,?,20µM*,?,?,-3%
COc1ccccc1Nc1c2c(nc3ccc(NC(=O)c4ccc(OC)c(OC)c4)cc13)CCCC2,-99*,·,?,?,2.2µM*,·
Clc1ccc(C2=NN(c3ccccc3)C(c3ccco3)C2)cc1 (centres undefined),-3,-6%,6%,4%[46.1 µM],?,-6%
CC(C)(C)C1CCC2(CC1)C(C#N)=C(SCC(=O)NC1CCCCC1)NC(=O)C2C#N (centres undefined),-63*,4%,·,-8%,-28%,-4%
O=C(Nc1nnc(-c2ccncc2)o1)c1ccccc1F,23,-19%,5%,16%,?,?
CCOc1ccccc1N(CC(=O)Nc1ccccc1F)S(=O)(=O)c1ccccc1,-104*,?,4%,·,·,11%
CCC(=O)N1c2ccc(S(=O)(=O)CCC(=O)N3CCN(c4ccc(F)cc4)CC3)cc2CC1C (centres undefined),-24,·,?,-23%[46.1 µM],5%[46.1 µM],·
CC(=O)c1ccc(OCC(=O)Nc2ccccc2N2CCCC2)cc1,-83*,-12%,-4%,-16%[46.1 µM],-35%[46.1 µM],·
